# Reference: PubChem BioAssay (NCI)
# About 83,000 compounds went through this panel and 20% of them were active in at least one assay; those are over-represented in the sample as a whole.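 Testing used 96-well plates and a 48-hour single-concentration exposure. Example: -40 means 40% of the starting cells died.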 Active and inactive are the calls of the source. Rule for the calls: active = growth percent below 10; inactive = the rest.
# Assays:
# Assay in all cases: NCI-60 one-dose screen, 48 h (100 = growth as untreated, 0 = no growth, -100 = all killed)
# Details in all cases: 10 µM unless noted
# RPMI-8226 leukemia = tested on: RPMI-8226 leukemia
# OVCAR-8 ovarian = tested on: OVCAR-8 ovarian
# OVCAR-5 ovarian = tested on: OVCAR-5 ovarian
# OVCAR-4 ovarian = tested on: OVCAR-4 ovarian
# SK-OV-3 ovarian = tested on: SK-OV-3 ovarian
# IGROV1 ovarian = tested on: IGROV1 ovarian
# OVCAR-3 ovarian = tested on: OVCAR-3 ovarian
# HS 578T breast = tested on: HS 578T breast
# NCI/ADR-RES ovarian = tested on: NCI/ADR-RES ovarian
# T-47D breast = tested on: T-47D breast
# BT-549 breast = tested on: BT-549 breast
# MDA-MB-435 melanoma = tested on: MDA-MB-435 melanoma
# SW-620 colon = tested on: SW-620 colon
# MCF7 breast = tested on: MCF7 breast
# HCT-116 colon = tested on: HCT-116 colon
# HCC-2998 colon = tested on: HCC-2998 colon
# KM12 colon = tested on: KM12 colon
SMILES,growth (RPMI-8226 leukemia),growth (OVCAR-8 ovarian),growth (OVCAR-5 ovarian),growth (OVCAR-4 ovarian),growth (SK-OV-3 ovarian),growth (IGROV1 ovarian),growth (OVCAR-3 ovarian),growth (HS 578T breast),growth (NCI/ADR-RES ovarian),growth (T-47D breast),growth (BT-549 breast),growth (MDA-MB-435 melanoma),growth (SW-620 colon),growth (MCF7 breast),growth (HCT-116 colon),growth (HCC-2998 colon),growth (KM12 colon)
N/C(=N\c1nc2ccccc2s1)NC(=O)Nc1cccc2ccccc12,13.8% (inactive),32.9% (inactive),41.1% (inactive),60.8% (inactive),40.4% (inactive),33.6% (inactive),-14.2% (active),16.6% (inactive),-7.24% (active),38.5% (inactive),71.6% (inactive),-27.7% (active),19.7% (inactive),23.1% (inactive),0.264% (active),38.9% (inactive),14.7% (inactive)
Cc1onc2c(-c3ccccc3)n[nH]c(=O)c12,107% (inactive),116% (inactive),98.8% (inactive),108% (inactive),87.1% (inactive),140% (inactive),106% (inactive),127% (inactive),106% (inactive),83.3% (inactive),67.7% (inactive),96.9% (inactive),111% (inactive),89.8% (inactive),104% (inactive),94.8% (inactive),107% (inactive)
CCOC(=O)/C(C#N)=C\Nc1ccc2ncnc(Nc3ccc(Cl)cc3Cl)c2c1,79.5% (inactive),87% (inactive),82.2% (inactive),95.1% (inactive),97% (inactive),55% (inactive),67.6% (inactive),75.5% (inactive),85.4% (inactive),58.6% (inactive),89.6% (inactive),75.7% (inactive),100% (inactive),87.6% (inactive),92.9% (inactive),119% (inactive),79.1% (inactive)
COc1ccc(-c2cnc3ccccc3n2)cc1,97.2% (inactive),99.7% (inactive),92.6% (inactive),94.2% (inactive),98.5% (inactive),94.9% (inactive),103% (inactive),89.4% (inactive),102% (inactive),96.7% (inactive),95.1% (inactive),94.4% (inactive),96.6% (inactive),105% (inactive),99.2% (inactive),95.4% (inactive),92.7% (inactive)
c1ccc(Nc2cc(-c3cccnc3)[nH]n2)cc1,103% (inactive),95.8% (inactive),93.6% (inactive),96.6% (inactive),92.9% (inactive),95.7% (inactive),100% (inactive),101% (inactive),105% (inactive),99.5% (inactive),99.4% (inactive),101% (inactive),115% (inactive),88.9% (inactive),105% (inactive),104% (inactive),96.3% (inactive)
Cc1ccc(-c2nn(C)c(=O)c3noc(-c4ccc(C)cc4)c23)cc1,20.4% (inactive),43.8% (inactive),57.4% (inactive),61.4% (inactive),26.7% (inactive),48.2% (inactive),8.74% (active),28% (inactive),30.4% (inactive),24.2% (inactive),30.8% (inactive),-5.41% (active),21.1% (inactive),30% (inactive),37.5% (inactive),70.8% (inactive),35.9% (inactive)
Cn1cc(C(=O)c2nc(-c3cn(C)c4ccc(F)cc34)no2)c2cc(F)ccc21,91.1% (inactive),95.5% (inactive),85.9% (inactive),90.8% (inactive),81% (inactive),77.8% (inactive),98.4% (inactive),87% (inactive),102% (inactive),91.2% (inactive),106% (inactive),111% (inactive),90.6% (inactive),47.3% (inactive),98.1% (inactive),84.6% (inactive),95.2% (inactive)
O=C(O)C(c1ccccc1)N1C(=O)CSC1=S (centres undefined),114% (inactive),101% (inactive),101% (inactive),109% (inactive),101% (inactive),107% (inactive),106% (inactive),100% (inactive),106% (inactive),97.7% (inactive),94.2% (inactive),99.5% (inactive),103% (inactive),93.8% (inactive),102% (inactive),112% (inactive),102% (inactive)
O=C1CSC(c2c(Cl)cccc2Cl)N1c1nc(Cl)cc(=O)[nH]1 (centres undefined),58.7% (inactive),107% (inactive),94.4% (inactive),130% (inactive),109% (inactive),71.9% (inactive),107% (inactive),109% (inactive),95% (inactive),104% (inactive),228% (inactive),111% (inactive),102% (inactive),107% (inactive),103% (inactive),102% (inactive),112% (inactive)
NC1CCN(c2nc(Nc3cccc(C(F)(F)F)c3)c3c(=O)[nH]ccc3n2)CC1,-45.4% (active),-44.7% (active),14.9% (inactive),-49.7% (active),-76.1% (active),-46.2% (active),-72.2% (active),-24.5% (active),-30.8% (active),-73.2% (active),-91.8% (active),-74.2% (active),-76.8% (active),-85.8% (active),-99.5% (active),-85.8% (active),-67.1% (active)
O=[N+]([O-])c1ccc(Cl)c(-c2cc(CCCCO)on2)c1,105% (inactive),105% (inactive),101% (inactive),97.4% (inactive),113% (inactive),105% (inactive),111% (inactive),99.7% (inactive),101% (inactive),88.8% (inactive),99.7% (inactive),103% (inactive),104% (inactive),100% (inactive),105% (inactive),108% (inactive),104% (inactive)
COc1ccc(N2C(=O)C(Oc3ccccc3)C2c2ccc(C)cc2)cc1 (centres undefined),106% (inactive),91.8% (inactive),100% (inactive),93.4% (inactive),106% (inactive),102% (inactive),112% (inactive),94% (inactive),101% (inactive),96.9% (inactive),99.3% (inactive),98.7% (inactive),94.8% (inactive),96.3% (inactive),95.5% (inactive),97.7% (inactive),96.2% (inactive)
O=C(CCc1nnc(-c2c(Cl)cccc2Cl)o1)c1nc2ccccc2[nH]1,30.9% (inactive),57.2% (inactive),81.2% (inactive),58.8% (inactive),64.8% (inactive),57.6% (inactive),66.4% (inactive),82.3% (inactive),63.3% (inactive),52% (inactive),56.3% (inactive),-0.531% (active),35.8% (inactive),44.7% (inactive),22.1% (inactive),65.9% (inactive),28.7% (inactive)
COc1cccc2nc3n(c12)C(c1c(F)cccc1F)SC3 (centres undefined),70.4% (inactive),103% (inactive),80.8% (inactive),97.4% (inactive),101% (inactive),7.38% (active),132% (inactive),92.7% (inactive),95.7% (inactive),104% (inactive),108% (inactive),106% (inactive),106% (inactive),104% (inactive),93.8% (inactive),99.9% (inactive),100% (inactive)
COc1ccc(S(=O)(=O)n2cc(C3OC(c4cc(OC)c(OC)c(OC)c4)=NN3C(C)=O)c3ccccc32)cc1OC (centres undefined),61.5% (inactive),80.9% (inactive),85.8% (inactive),77.9% (inactive),96.6% (inactive),83.5% (inactive),112% (inactive),92.3% (inactive),81.7% (inactive),54.7% (inactive),51.8% (inactive),95.4% (inactive),97.9% (inactive),88% (inactive),67.7% (inactive),105% (inactive),137% (inactive)
Nc1nc(-c2cccc3ccccc23)cc2ccccc12,4.38% (active),17.9% (inactive),20.9% (inactive),61.4% (inactive),8.91% (active),-48.5% (active),-32.2% (active),-4.65% (active),2.9% (active),43.7% (inactive),39.2% (inactive),-64.8% (active),19.4% (inactive),7.69% (active),10.8% (inactive),-5.78% (active),5.93% (active)
COC(=O)c1ccc2[nH]c(O)c(C(=Nc3ccc(N(C)C(=O)CN4CCN(C)CC4)cc3)c3ccccc3)c2c1,-6.02% (active),26% (inactive),57.2% (inactive),34.2% (inactive),5.32% (active),10.2% (inactive),50.5% (inactive),-18.2% (active),83.8% (inactive),59.8% (inactive),11.2% (inactive),27.2% (inactive),6.45% (active),27.6% (inactive),6.52% (active),25.7% (inactive),13.9% (inactive)
